Source: PubChem BioAssay
T cruzi growth-1 – inhibitors of T. cruzi proliferation; 5.9% of 77,000 active; AID 624255; T. cruzi beta-gal in NIH3T3, GalScreen luminescence, 90 h; inhibition, % at 8.34 µM;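 active means mean inhibition above about 93%, with at least 55% of replicates each passing it, limit read from the data, passing the limit was not always enough; inconclusive means only one of those two conditions holds; inactive means neither condition holds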
C diff growth – blocks growth of Clostridium difficile | Clostridium difficile clinical isolate growth, OD600, 24 h; active compounds read low | growth activity, negative = inhibition, % at 16 µg/mL (by protocol) | 0.25% of 86,000 active;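 active means mean growth activity at or below -80% and every replicate also at or below -80%; inconclusive means mean at or below -80% but some replicate above -80%; inactive means mean growth activity above -80%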
Pf Dd2 growth – P. falciparum Dd2 growth inhibition | 2.3% of 94,000 active | SYBR Green, 72 h; active compounds read low | AID 1159554 | activity change, % at 10 µM; in the data active means activity change below about -80%; inconclusive means no clear call, values can overlap the other calls
T cruzi growth-2 – inhibitors of T. cruzi proliferation; shares compounds with T cruzi growth-1; T. cruzi beta-gal in NIH3T3, GalScreen luminescence, 90 h; inhibition, % at 8.35 µM; 72% of 5,600 active; AID 651739;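 active means mean replicate inhibition above about 95% and at least 55% of replicates individually reaching it, limit read from the data; inconclusive means only one of the two criteria is met; inactive means neither criterion is met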
T cruzi growth-3 – blocks T. cruzi growth in NIH3T3 host cells | shares compounds with T cruzi growth-1 | T. cruzi beta-gal in NIH3T3, GalScreen luminescence, 90 h | inhibition, % at 2.09 µM | 21% of 5,600 active;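 active means mean inhibition above about 95%, with at least 55% of replicates also reaching it, limit read from the data; inconclusive means meets just one of the two conditions; inactive means meets neither condition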
3T3 cytotox – kills mouse NIH/3T3 fibroblasts | shares compounds with T cruzi growth-1 | cytotoxicity (signal decrease), % at 8.35 µM | NIH/3T3 viability, CellTiter-Glo ATP luminescence, 90 h | 14% of 5,600 active;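 active means mean signal decrease across replicates above about 35% based on untreated-well scatter, with enough replicates individually passing, limit read from the data; inconclusive means no rule stated though some were filed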
3T3 cytotox 2 – cytotoxicity in mouse NIH/3T3 fibroblasts; NIH/3T3 viability, CellTiter-Glo ATP luminescence, 90 h; 56% of 5,600 active; AID 651744; inhibition, % at 24.9 µM; shares compounds with T cruzi growth-1;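 active means mean loss of cell viability signal at or above a set limit, and enough replicates individually reaching it; inconclusive means meets only the mean limit or only the replicate share; inactive means meets neither condition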
Hits are given with their value; - = inactive; ? = inconclusive; . = not tested or not shown. This is a sample that favours compounds with a hit; in the whole collection about 6.7% have one here.

SMILES	T cruzi growth-1	C diff growth	Pf Dd2 growth	T cruzi growth-2	T cruzi growth-3	3T3 cytotox	3T3 cytotox 2
C[C@H]1CN([C@@H](C)CO)C(=O)c2cc(NS(=O)(=O)c3ccc(Cl)cc3)ccc2O[C@@H]1CN(C)Cc1ccc(Cl)c(Cl)c1	-	-	-	.	.	.	.
O=C(NC1CCCC1)N1CCCCN2[C@H](C1)[C@H](c1ccc(/C=C/c3ccccc3)cc1)[C@@H]2CO	104.1	-	-	103.6	-	-	104.8
COc1cccc(-c2ccc3c(c2)O[C@@H](CN(C)Cc2cccnc2)[C@H](C)CN([C@H](C)CO)S3(=O)=O)c1	112	-	-	?	-	56	104
C[C@H](CO)N1C[C@H](C)[C@@H](CN(C)Cc2ccccn2)Oc2ncc(C3=CCCCC3)cc2C1=O	.	-	-	.	.	.	.
C[C@@H]1CCCCO[C@@H](CN(C)Cc2ccc(C(F)(F)F)cc2)[C@@H](C)CN([C@@H](C)CO)C(=O)c2cc(NC(=O)Nc3ccc(C(F)(F)F)cc3)ccc2O1	-	-	-	.	.	.	.
O=C(NC[C@@H]1N[C@@H](CO)[C@H]1c1ccc(-c2ccccc2F)cc1)c1ccccc1	109	-	-	107	-	-	104
C[C@@H]1CCCCO[C@@H](CN(C)S(=O)(=O)c2ccc(Cl)cc2)[C@@H](C)CN([C@H](C)CO)C(=O)c2cc(NC(=O)Nc3ccc(F)cc3)ccc2O1	-	-	-	.	.	.	.
O=C(NC[C@H]1N[C@H](CO)[C@@H]1c1ccc(-c2ccccc2F)cc1)c1ccccc1	?	-	-	96	-	-	105
Cc1cccc(S(=O)(=O)N2C[C@@H]3[C@H](c4ccccc42)[C@@H](CO)N3CC2CCOCC2)c1	-	-	-	.	.	.	.
O=C(C1CCC1)N1CCCCN2[C@H](C1)[C@H](c1ccc(C#CC3(O)CCCC3)cc1)[C@@H]2CO	-	-	-	.	.	.	.
C[C@H](CO)N1C[C@H](C)[C@H](CN(C)Cc2ccc(C(F)(F)F)cc2)Oc2c(NC(=O)Nc3ccc4c(c3)OCO4)cccc2C1=O	-	-	-	.	.	.	.
C[C@@H]1CN([C@@H](C)CO)C(=O)c2cccc(NC(=O)Nc3ccc(C(F)(F)F)cc3)c2O[C@@H]1CN(C)Cc1ccc2c(c1)OCO2	?	.	-	105	-	-	104
O=C(C[C@H]1CC[C@H](NC(=O)NC2CCCC2)[C@H](CO)O1)NCc1ccc(F)cc1	-	.	-	.	.	.	.
COc1cccc(-c2ccc([C@@H]3[C@@H](CO)N4CCCCN(C(=O)NC(C)C)C[C@H]34)cc2)c1	-	-	-	.	.	.	.
Cc1noc(C)c1NC(=O)N1C[C@@H](O)COC[C@H]2O[C@H](CC(=O)NCC3CC3)CC[C@@H]21	101.1	-	.	-	-	-	-
COCC#Cc1ccc([C@H]2[C@H]3CN(Cc4cncnc4)CCCCN3[C@H]2CO)cc1	-	-	-	.	.	.	.
C[C@H](CO)N1C[C@H](C)[C@H](CN(C)C(=O)Nc2ccnc(N3CCOCC3)c2)OCc2ccccc2-c2c(n(C)c3ccccc23)C1=O	.	-	-	.	.	.	.
C[C@@H]1CCCCO[C@H](CN(C)C(=O)C2CCCCC2)[C@@H](C)CN([C@@H](C)CO)C(=O)c2cc(NC(=O)Nc3ccc(C(F)(F)F)cc3)ccc2O1	120	-	-88	98	106	-	-
O=S(=O)(Cc1ccccc1)N1CCCCN2[C@H](C1)[C@H](c1ccc(-c3cccnc3)cc1)[C@@H]2CO	98.2	-	-	-	-	-	-
C[C@@H]1CCCCO[C@H](CN(C)Cc2ccc(C(=O)O)cc2)[C@@H](C)CN([C@@H](C)CO)C(=O)c2cc(NC(=O)NC3CCCCC3)ccc2O1	-	-	-	.	.	.	.
C[C@H](CO)N1C[C@H](C)[C@@H](CN(C)C(=O)c2cccc(F)c2)Oc2cc(C#CC3CC3)ccc2S1(=O)=O	.	-	-	.	.	.	.
CC(C)NC(=O)Nc1ccc2c(c1)C(=O)N([C@@H](C)CO)C[C@H](C)[C@@H](CN(C)S(=O)(=O)c1cn(C)cn1)OCCCC[C@H](C)O2	-	-	-	.	.	.	.
Cc1ccc(S(=O)(=O)N(C)C[C@H]2OCCCC[C@H](C)Oc3ccc(NC(=O)Nc4ccccc4)cc3C(=O)N([C@H](C)CO)C[C@@H]2C)cc1	109.7	-	-	103.5	-	-	-
Cc1cccc(S(=O)(=O)N2C[C@H]3[C@@H](c4ccccc42)[C@@H](CO)N3CC2CCCC2)c1	99.1	-	-	103.6	-	-	103.2
C[C@H]1CN([C@@H](C)CO)S(=O)(=O)c2ccc(Br)cc2O[C@@H]1CN(C)C(=O)C1CCCCC1	103	-	-	-	-	-	42
SMILES	T cruzi growth-1	C diff growth	Pf Dd2 growth	T cruzi growth-2	T cruzi growth-3	3T3 cytotox	3T3 cytotox 2
COc1cccc(S(=O)(=O)N(C)C[C@H]2Oc3cc(C#CCN(C)C)ccc3S(=O)(=O)N([C@@H](C)CO)C[C@@H]2C)c1	108	-	-	114	-	-	-
CCCC#Cc1ccc2c(c1)O[C@@H](CN(C)Cc1ccc3c(c1)OCO3)[C@H](C)CN([C@H](C)CO)S2(=O)=O	101	-	.	?	104	59	103
CCCC#Cc1ccc2c(c1)O[C@H](CN(C)Cc1cncnc1)[C@H](C)CN([C@@H](C)CO)S2(=O)=O	-	-	-	.	.	.	.
C[C@@H]1CN([C@H](C)CO)C(=O)Cc2cc(NC(=O)Cc3cn(C)c4ccccc34)ccc2O[C@@H]1CN(C)Cc1ccccc1	100	-	-	104	-	-	40
CO[C@H]1CN(C)C(=O)c2cc(NS(=O)(=O)Cc3ccccc3)ccc2OC[C@H](C)NC[C@H]1C	-	.	-	.	.	.	.
CO[C@H]1CC[C@H]2CCN(C)C(=O)[C@H](C)[C@H](OC)CN(C)C(=O)c3cc(C#N)ccc3OC[C@@H]1O2	-	.	-	.	.	.	.
C[C@@H]1CN([C@H](C)CO)S(=O)(=O)c2ccc(C#Cc3cccc(F)c3)cc2O[C@@H]1CN(C)C	-	-	-	.	.	.	.
C[C@H](CO)N1C[C@H](C)[C@H](CN(C)C(=O)Nc2ccccc2F)Oc2cc(-c3cccc(C#N)c3)ccc2S1(=O)=O	-	-	-	.	.	.	.
C[C@@H]1CN([C@@H](C)CO)C(=O)Cc2cc(NC(=O)Cn3cnnn3)ccc2O[C@H]1CN(C)S(=O)(=O)c1ccc(F)cc1	-	-	-	.	.	.	.
C[C@@H]1CN([C@@H](C)CO)S(=O)(=O)c2ccc(C#Cc3cccc(F)c3)cc2O[C@@H]1CN(C)S(=O)(=O)c1ccccc1F	105.6	-	-	101.6	110.5	34.5	-
C[C@@H]1CN([C@@H](C)CO)C(=O)c2cc(NC(=O)Nc3ccc4c(c3)OCO4)ccc2O[C@@H](C)CCCCO[C@@H]1CN(C)S(=O)(=O)c1ccc(F)cc1	-	-	-	.	.	.	.
COCC(=O)N1CC2(C1)CN(Cc1cccc(Cl)c1)[C@H](CO)c1[nH]c3cc(OC)ccc3c12	.	-	-	.	.	.	.
C/C=C/c1ccc2c(c1)O[C@H](CN(C)Cc1cncnc1)[C@@H](C)CN([C@@H](C)CO)S2(=O)=O	.	-	-	.	.	.	.
CCC(=O)N(C)C[C@H]1Oc2ncc(C3=CCCC3)cc2C(=O)N([C@H](C)CO)C[C@@H]1C	-	-	-	.	.	.	.
